{"source": "PubChem BioAssay AID628", "about": "(Vanderbilt High Throughput Screening Facility, 2007)", "note": "Among all 64,000 compounds or so, about 2,200 (3.4%) were called active. Shown is part of a subset that was picked to be rich in actives. Values without a mark were called inactive.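 Rule for the calls: active = calcium fluorescence response, raw or row-and-column corrected B-score, differing from the plate sample mean either way at a set confidence level, mostly lower; inactive = the rest.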"}
{"biological_target": "Muscarinic acetylcholine receptor M1 (Rattus norvegicus) (UniProt P08482)", "sequence (P08482 whole entry, looked up)": "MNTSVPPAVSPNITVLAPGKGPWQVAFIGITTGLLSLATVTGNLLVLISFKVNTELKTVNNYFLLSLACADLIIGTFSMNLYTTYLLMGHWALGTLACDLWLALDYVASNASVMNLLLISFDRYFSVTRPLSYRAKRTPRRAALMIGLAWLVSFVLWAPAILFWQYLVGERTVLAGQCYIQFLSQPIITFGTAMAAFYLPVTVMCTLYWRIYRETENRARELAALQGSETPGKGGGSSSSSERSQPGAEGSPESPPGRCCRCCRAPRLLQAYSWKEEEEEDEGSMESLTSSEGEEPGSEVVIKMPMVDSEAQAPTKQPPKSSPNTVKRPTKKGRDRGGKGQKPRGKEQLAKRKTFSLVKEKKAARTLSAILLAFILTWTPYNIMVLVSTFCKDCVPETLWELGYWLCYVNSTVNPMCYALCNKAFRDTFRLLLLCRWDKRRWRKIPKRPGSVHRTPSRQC", "assay": "antagonists of rat M1 muscarinic receptor (AID 628)", "details": "CHO-M1 cells, Fluo-4 calcium, ACh EC80 antagonist mode; at 10 µM; hits give low values"}
{"smiles": "FC(F)(F)c1cccc(Nc2ncnc3ccccc23)c1", "B-score": 0.376}
{"smiles": "COc1cc(C2C(C(=O)Nc3ccc(F)cc3)=C(C)Nc3nc(CCCO)nn32)cc(OC)c1OC", "note": "(stereo not drawn)", "B-score": 0.464}
{"smiles": "O=S(=O)(c1ccc2ccccc2c1)N1CCN(S(=O)(=O)N2CCOCC2)CC1", "B-score": 1.15}
{"smiles": "COc1cccc(OCC(O)CN2CCN(CCO)CC2)c1", "note": "(stereo not drawn)", "B-score": -0.234}
{"smiles": "CCC(=O)Nc1sc(C(=O)N2CCCCC2)c(C)c1C#N", "B-score": -0.552}
{"smiles": "CN(C)CCNC(=O)C(C(=O)c1ccccc1)n1ccccc1=O", "note": "(stereo not drawn)", "B-score": 0.0113}
{"smiles": "COc1ccc(-c2c(C)nn3c(N4CCC(C(=O)N5CCCCC5)CC4)cc(C)nc23)cc1OC", "B-score": -0.265}
{"smiles": "COc1ccc(-c2noc(COc3ccc(Cl)c(C)c3)n2)cc1", "B-score": -0.385}
{"smiles": "CCOc1ccc(-c2nnn(CC(=O)N3CCN(c4ccc(OC)cc4)CC3)n2)cc1OCC", "B-score": 0.00223}
{"smiles": "COC(=O)C1(S(=O)(=O)C2(C(=O)OC)CCCC2)CCCC1", "B-score": -0.00987}
{"smiles": "Cc1c(NC(=O)C(C)OC(=O)c2cc3c4ccccc4n(C)c3s2)c(=O)n(-c2ccccc2)n1C", "note": "(stereo not drawn)", "B-score": 0.392}
{"smiles": "Cc1cc(NC(=O)COn2nnc3ccccc32)no1", "B-score": -0.00408}
{"smiles": "COC(=O)COc1ccc(S(=O)(=O)N2CCOCC2)cc1", "B-score": 0.524}
{"smiles": "O=S(=O)(c1ccc(OCC(O)CN2CCN(c3ccccc3Cl)CC2)cc1)N1CCOCC1", "note": "(stereo not drawn)", "B-score": "-1.73 (active)"}
{"smiles": "N#Cc1ccccc1-n1c(N)c(C(=O)N2CCCC2)sc1=S", "B-score": 0.0882}
{"smiles": "CCC/C(O)=C1\\C(=O)CC(C)(C)CC1=Nc1ccccc1OC", "B-score": "-1.93 (active)"}
{"smiles": "COc1ccc(CCNc2ncnc3nc[nH]c23)cc1OC", "B-score": -0.37}
{"smiles": "COC(=O)C(C)Sc1ccc2nnc(-c3cccc(F)c3)n2n1", "note": "(stereo not drawn)", "B-score": -0.0277}
{"smiles": "Cc1ccc2c(c1)NCC(C(=O)NC1CCC(C)CC1)O2", "note": "(stereo not drawn)", "B-score": 0.906}
{"smiles": "Cc1nc2ncnn2c(C)c1CCC(=O)N1CCN(C(=O)c2ccco2)CC1", "B-score": -0.557}
{"smiles": "COc1ccccc1Nc1ncc(C(C)=O)c(C)n1", "B-score": -0.0613}
{"smiles": "Cc1nc2ccccc2c2oc(C(=O)NCC3CCCO3)cc12", "note": "(stereo not drawn)", "B-score": 0.0181}
{"smiles": "O=C(c1cnn2ccccc12)N1CCc2ccccc21", "B-score": -0.297}
{"smiles": "COc1ccccc1Cc1nc(-c2ccc(C)cc2)no1", "B-score": 0.115}
{"smiles": "O=C(c1ccco1)N1CCN(c2cccc(Cl)c2)CC1", "B-score": -0.702}
{"smiles": "COc1ccc(C(C)=O)cc1COC(=O)Cn1cnc2ccccc2c1=O", "B-score": 0.139}
{"smiles": "CC[C@]1(O)CC2CN(CCc3c([nH]c4ccccc34)[C@@](C(=O)OC)(c3cc4c(cc3OC)N(C=O)[C@H]3[C@@](O)(C(=O)OC)[C@H](OC(C)=O)[C@]5(CC)C=CCN6CC[C@]43[C@@H]65)C2)C1", "note": "(stereo partly drawn)", "B-score": "-6.81 (active)"}
{"smiles": "Cc1ccc(-c2nn(-c3ccccc3)cc2CN(Cc2ccccc2)C(=O)CCC(=O)O)o1", "B-score": -0.258}
{"smiles": "CC(=O)N1CCN(c2cccc(C)c2C)CC1", "B-score": 0.482}
{"smiles": "CS(=O)(=O)N(CC(=O)N1CCOCC1)c1ccc2c3c(cccc13)CC2", "B-score": 0.0978}
{"smiles": "Cc1cc(C)cc(NC(=O)C2CCN(c3nc(C)cc(C)n3)CC2)c1", "B-score": 0.673}
{"smiles": "CCOC(=O)Cn1c(N)c(C(=O)OC)sc1=S", "B-score": 0.106}
{"smiles": "COc1ccc(N2C(=O)c3cccc4cccc(c34)C2=O)nn1", "B-score": 0.203}
{"smiles": "Cc1[nH]c2ccccc2c1C(=O)CSCC(=O)O", "B-score": -0.627}
{"smiles": "CCOC(=O)c1c(C2CC2)csc1NC(=O)CSCc1c(C)noc1C", "B-score": -0.892}
{"smiles": "CCC(=O)c1ccc(OCC(O)CN2CCN(c3cccc(C(F)(F)F)c3)CC2)cc1", "note": "(stereo not drawn)", "B-score": "-3.03 (active)"}
{"smiles": "O=C(CSc1nc2ccccc2o1)N1CCN(c2ccc(Cl)cc2)CC1", "B-score": -0.0538}
{"smiles": "C=CCn1c2ccccc2c2nnc(SC(CC)C(=O)Nc3nc(C)c(C(=O)OCC)s3)nc21", "note": "(stereo not drawn)", "B-score": 0.9}
{"smiles": "CN(C)CCOC(=O)C(c1ccccc1)C1(O)CCCC1", "note": "(stereo not drawn)", "B-score": "-11.9 (active)"}
{"smiles": "CCOC(=O)c1c(NC(=O)c2ccc(Br)o2)sc2c1CCCC2", "B-score": 0.689}
{"smiles": "CCC(=O)Nc1ccc2c(c1)nc(CCN1CCN(C)CC1)n2C", "B-score": 0.254}
{"smiles": "O=C(CN(c1ccc2c(c1)OCCO2)S(=O)(=O)c1ccccc1)Nc1ccc2c(c1)OCO2", "B-score": 0.461}
{"smiles": "CCOC(=O)c1c(C)[nH]c(C(=O)NCc2ccccc2OC)c1C", "B-score": -0.312}
{"smiles": "C=CCSc1nc2ccccc2[nH]1", "B-score": "-3.2 (active)"}
{"smiles": "O=C(Cc1cccs1)N1CCCC(c2nc(-c3ccc(S(=O)(=O)N4CCCC4)cc3)no2)C1", "note": "(stereo not drawn)", "B-score": "-2.63 (active)"}
{"smiles": "CCOC(=O)N1CCN(S(=O)(=O)c2cc(Br)cc3c2N(C(=O)C2CC2)CC3)CC1", "B-score": "-2.88 (active)"}
{"smiles": "CN(C)CCCNc1c2c(c(C#N)c3nc4ccccc4n13)CCC2", "B-score": "-3.92 (active)"}
{"smiles": "Cc1ccc(S(=O)(=O)Cn2nnnc2CN2CCN(Cc3ccc4c(c3)OCO4)CC2)cc1", "B-score": -0.838}
{"smiles": "CN(C)CCSc1nc(N)c2c3c(sc2n1)COC(C)(C)C3", "B-score": 0.0678}
{"smiles": "COc1ccc(S(=O)(=O)Nc2ccc3c(c2)OCO3)cc1Cl", "B-score": "-4.67 (active)"}
{"smiles": "CCSc1nc(=S)n(CC)c(C)c1C(C)=O", "B-score": -0.669}
{"smiles": "Fc1ccccc1C(c1nnnn1Cc1ccc2c(c1)OCO2)N1CCN(Cc2ccccc2)CC1", "note": "(stereo not drawn)", "B-score": "0.889 (active)"}
{"smiles": "Cc1ccc(C(=O)NC2CC(C)(C)NC(C)(C)C2)c(C)c1", "B-score": 0.35}
